The values below come from PubChem BioAssay.

Assay [1] in a line: reducers of endogenous Her2 protein level, primary screen, SKBR3 breast tumor cells, AlphaScreen, ATP viability (AID 461;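 active means Her2 level under about 52% in both replicate screens, with viability over 70% of control, limit read from the data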;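 on Her2 level: lower value means less Her2 protein in the cells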;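 on viability: percent of carrier control wells set as 100% viability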). As to conditions: 18-24 h, measured here: SKBR3 viability, ATP luminescence, at 10 µM. Background: Alpha assays give light when donor and acceptor beads are brought close together.
The target in assay [2] is Receptor tyrosine-protein kinase erbB-2 (Homo sapiens) (UniProt P04626). The assay is described as above. As to conditions: 18-24 h, at 10 µM, stronger effect = lower value.
A short description of assay [3]: SK-BR-3 cell growth inhibitors, pilot screen, 24 h, human (AID 572;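 active means viability at or below 10% of carrier control in both of two separate runs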;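 further: compound exposure lasted between 18 and 24 h rather than exactly 24 h; 100% = carrier-treated control wells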). As to conditions: SK-BR-3 viability, CellTiter-Glo luminescence, at 10 µM, stronger effect = lower value.
Assay [4] is described as follows: HUVEC growth inhibition – cell-based, human, primary screen (AID 575;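 active means viability at or below 30% in both replicate assays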;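 further: 100% = median of untreated cell wells with 0.1% DMSO on each plate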). As to conditions: HUVEC proliferation, CellTiter-Glo luminescence, 72 h; at 10 µM; stronger effect = lower value. (In general: Cellular ATP, detected with luciferase, serves as a proxy for viable cell number.)
Assay [5] can be described thus: growth inhibitors of H69AR lung tumor, primary screen, human, duplicate replicates (AID 580;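 active means viability at or under a set limit in both replicates, limit being median viability minus 3 SD, cut at about 48% in these data, passing the limit was not always enough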;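 further: 100% = mean luminescence of untreated wells and 0% = no signal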). As to conditions: H69AR lung tumor cells viability, ATP luminescence, 72 h; at 10 µM; stronger effect = lower value.
Assay [6] can be described thus: reversal of MRP1-mediated doxorubicin resistance, pilot screen, H69AR cells, doxorubicin co-treatment (AID 601;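 active means viability loss from added drug above about 55%, and viability with drug at most 40%, in both replicates, limit read from the data, passing the limit was not always enough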). As to conditions: CellTiter-Glo, 72 h, at 10 µM; for differential viability (reversal): stronger effect = higher value.
A short description of assay [7]: 384-well plate pilot, post-Golgi transport modulator project, inhibition of yeast transport mutant growth (AID 636; in the data active means inhibition above about 31%). As to conditions: absorbance 615 nm, about 18 h, stronger effect = higher value.
A short description of assay [8]: growth suppression of yeast trafficking mutant, preliminary HTS, modulators of trafficking downstream of Golgi apparatus project, 1536-format plate, OD 615 nm (AID 637; in the data active means inhibition above about 30%). As to conditions: yeast transport mutant growth, absorbance 615 nm, 18 h; stronger effect = higher value.
The nature of assay [9]: OD615 S. cerevisiae growth inhibition, permissive medium, pilot counter-assay, permissive growth control for S. cerevisiae lifespan shortening project (AID 705). As to conditions: OD615, 24 h, at 10 µM, stronger effect = higher value.
Assay [10] is described as follows: Restrictive medium S. cerevisiae growth inhibition, OD615, pilot screen of yeast lifespan reduction project, restrictive growth control (AID 706;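 active means growth inhibition above a set limit, 3 SD over mean compound inhibition, in both replicates, cut at about 43% in these data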;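 further: modified DeaD lifespan yeast strain shifted to restrictive glucose medium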). As to conditions: OD615, 48 h, at 10 µM, stronger effect = higher value.
Assay [11] is described as follows: viability gain of MRP-1-high H69AR cells under doxorubicin, pilot screen, MRP-1 activator project, CellTiter-Glo, duplicate (AID 807;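 active means viability increase at or above a cutoff of the median across tested compounds plus 3 SD, cut at about 8.5% in these data, passing the limit was not always enough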;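 further: compound pretreatment 18-22 h then 72 h combined with doxorubicin; 0% = doxorubicin alone and 100% = vehicle without doxorubicin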). As to conditions: H69AR viability with doxorubicin, CellTiter-Glo luminescence; at 10 µM; stronger effect = higher value.
Assay [12] is described as follows: growth suppression of beta-catenin knockout HCT116, pilot screen, human colon tumor cells (AID 823;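 active means cell viability at or below a set limit in both duplicate runs, the limit being the all-compound median minus 4 SD, cut at about 23% in these data, passing the limit was not always enough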;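 further: 0% = wells killed by 20 µM Hyamine and 100% = untreated DMSO cell wells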). As to conditions: CellTiter-Glo, 60 h, at 10 µM, stronger effect = lower value.
Assay [13] in a line: growth suppression of PTEN-deleted HCT116, pilot screen, cell-based, HCT116 clonal line, CellTiter-Glo (AID 824;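 active means viability at or below 27.92% in each of two runs, the all-compound median minus 4 SD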;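 further: 0% = 20 µM Hyamine control and 100% = vehicle cell control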). As to conditions: 60 h, at 10 µM, stronger effect = lower value.
A short description of assay [14]: inhibitors of the yeast RAM network, pilot screen, dse1pr::URA3 reporter, 5-FOA selection (AID 869;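 active means inhibition over a set limit, the all-compound mean plus 3 SD, in both replicate runs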;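 further: 0% = DMSO wells with no growth and 100% = 10 µM 1-NA-PP1 with full growth; RAM network block rescues cells from 5-FOA so hits raise OD615 growth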). As to conditions: S. cerevisiae dse1pr::URA3 5-FOA growth, OD615, 2 d; at 10 µM; stronger effect = higher value; strain carries analog-sensitive mutant Cbk1 kinase.
Assay [15] in a line: RAM signaling pathway blockade in yeast – S. cerevisiae, Pdr1DBD-CYC8 efflux-inhibited sensitized strain, primary screen (AID 1298;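 active means RAM network inhibition above 8.4% in each of two replicates, 3 SD over the compound average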;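 further: 0% = DMSO untreated cells without growth and 100% = 10 µM 1-NA-PP1 full growth; higher means more yeast growth rescued from 5-FOA killing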). As to conditions: S. cerevisiae cbk1-as DSE1-URA3 strain, 5-FOA growth OD615, 2 d; at 50 µM; stronger effect = higher value.
Where [16] appears, read: H69AR cells + 2 uM doxorubicin, measured here: viability with 2 uM doxorubicin, stronger effect = lower value.
Where [17] appears, read: H69AR cells, compound alone cytotoxicity.

Results filed as inconclusive are left out. Calls of active or inactive are those of the source.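 How the source made its calls, unless noted: active means growth inhibition above 25% in both replicates, a cutoff set 3 SD above the mean; inconclusive means above 25% in only one replicate; inactive means the rest.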

Sequence of Receptor tyrosine-protein kinase erbB-2 (Homo sapiens) (P04626 whole entry, looked up): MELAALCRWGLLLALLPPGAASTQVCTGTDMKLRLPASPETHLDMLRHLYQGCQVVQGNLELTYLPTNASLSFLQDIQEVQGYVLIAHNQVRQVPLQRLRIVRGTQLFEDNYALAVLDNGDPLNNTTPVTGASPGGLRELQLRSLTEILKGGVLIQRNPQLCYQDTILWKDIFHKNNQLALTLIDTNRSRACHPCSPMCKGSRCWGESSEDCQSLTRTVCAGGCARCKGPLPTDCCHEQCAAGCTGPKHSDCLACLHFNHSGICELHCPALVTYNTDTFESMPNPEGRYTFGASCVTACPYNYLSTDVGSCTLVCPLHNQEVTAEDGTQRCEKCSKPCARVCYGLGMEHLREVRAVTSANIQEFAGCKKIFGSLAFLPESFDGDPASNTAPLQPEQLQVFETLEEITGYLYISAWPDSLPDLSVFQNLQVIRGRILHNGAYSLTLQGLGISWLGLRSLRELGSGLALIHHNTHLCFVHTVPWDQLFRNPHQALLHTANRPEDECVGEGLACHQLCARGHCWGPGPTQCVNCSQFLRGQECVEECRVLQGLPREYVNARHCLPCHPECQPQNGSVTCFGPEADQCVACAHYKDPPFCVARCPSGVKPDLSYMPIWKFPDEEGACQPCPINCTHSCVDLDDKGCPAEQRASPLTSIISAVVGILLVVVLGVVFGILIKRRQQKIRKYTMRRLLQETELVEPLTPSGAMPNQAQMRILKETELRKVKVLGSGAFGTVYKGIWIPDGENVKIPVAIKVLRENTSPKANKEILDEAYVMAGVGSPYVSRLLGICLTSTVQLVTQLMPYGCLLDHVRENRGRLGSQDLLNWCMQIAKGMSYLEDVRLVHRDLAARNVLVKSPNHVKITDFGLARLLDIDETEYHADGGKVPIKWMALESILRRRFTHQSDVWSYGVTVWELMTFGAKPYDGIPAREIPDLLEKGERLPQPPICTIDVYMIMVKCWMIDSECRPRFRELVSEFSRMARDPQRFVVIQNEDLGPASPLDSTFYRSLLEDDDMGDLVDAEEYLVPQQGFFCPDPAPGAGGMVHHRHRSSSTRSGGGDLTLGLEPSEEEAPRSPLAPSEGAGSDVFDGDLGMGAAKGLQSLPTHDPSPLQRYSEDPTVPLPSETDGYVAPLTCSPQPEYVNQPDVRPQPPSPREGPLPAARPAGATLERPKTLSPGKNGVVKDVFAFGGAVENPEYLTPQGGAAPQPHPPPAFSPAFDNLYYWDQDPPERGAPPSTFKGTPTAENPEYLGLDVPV

On to `CCN(CC)C(=O)Oc1ccccc1NC(C)=O`, for which the viability – broadly, a read-out of living cells in per cent, often relative to untreated cells – was 102% in [1]; 102% (inactive) in [3]; 107% (inactive) in assay [4]; 90.5% (inactive) in [5]; 90.7% in assay [6] (setting [16]); 90.5% in [6] (setting [17]). Further, the viability in [12] is 92.2% (inactive); in assay [13], 96.1% (inactive). Further, in assay [2], the Her2 level was 92% (inactive). For the same compound, the differential viability (reversal) in [6] (H69AR cells + 2 uM doxorubicin) was -0.19% (inactive). Further, the inhibition (in general, the change of the read-out against control, counted positive when it falls) is -5.14% (inactive) in [7], -3% (inactive) in assay [8] and 0.84% (inactive) in assay [14]. The growth inhibition in assay [9] was 1.79% (inactive); in [10], -2.54% (inactive). Moreover, the viability increase in assay [11] was -0.54% (inactive). Besides, the RAM network inhibition in assay [15] was -0.6% (inactive).
Take `NC(=O)C1CCN(C(=O)c2cc3n(n2)C(C(F)(F)F)CC(c2ccco2)N3)CC1` (stereo not drawn): the viability is 84% in assay [1]; 84% (inactive) in assay [3]; 104% (inactive) in [4]; 85% (inactive) in assay [5]; 85.8% in assay [6] (setting [16]); 85% in [6] (setting [17]). Besides, the figures for the viability in assay [12] and in assay [13] were 97% (inactive) and 97.4% (inactive), respectively. Further, the Her2 level in [2] is 99.5% (inactive). For the same compound, the differential viability (reversal) in assay [6] (H69AR cells + 2 uM doxorubicin) was -0.83% (inactive). Moreover, the results for the inhibition in [7], in assay [8] and in assay [14] were -0.93% (inactive), -4.67% (inactive) and 2.2% (inactive), respectively. Moreover, the growth inhibition was -7% (inactive) in assay [9] and -1.27% (inactive) in assay [10]. In assay [11], the viability increase was -1.57% (inactive). For the same compound, the RAM network inhibition in assay [15] is 0.98% (inactive).
As for `CC1CCCN(S(=O)(=O)c2coc(C(N)=O)c2)C1` (stereo not drawn), the viability is 87.5% in [1]; 87.5% (inactive) in [3]; 82.6% (inactive) in [4]; 94.6% (inactive) in assay [5]; 118% in assay [6] (setting [16]); 94.6% in assay [6] (setting [17]). In addition, the viability in assay [12] was 108% (inactive); in assay [13], 99.5% (inactive). Moreover, the Her2 level in assay [2] is 119% (inactive). Moreover, the differential viability (reversal) in [6] (H69AR cells + 2 uM doxorubicin) was -23.4% (inactive). The inhibition in assay [7] was -0.51% (inactive); in assay [8], 1% (inactive); in assay [14], 1.33% (inactive). Moreover, the results for the growth inhibition in assay [9] and in [10] were -19.2% (inactive) and -4.31% (inactive), respectively. For the same compound, in [11], the viability increase was -0.1% (inactive). In addition, in assay [15], the RAM network inhibition is 2.99% (inactive).
Regarding `COc1ccc(N(CC(=O)O)S(=O)(=O)c2ccc(OC)c(OC)c2)cc1`, the viability in assay [1] is 112%; in assay [3], 112% (inactive); in assay [4], 108% (inactive); in assay [5], 90.3% (inactive); in [6] (setting [16]) it was 94.1%; in assay [6] (setting [17]), 90.3%. In addition, the viability in [12] is 105% (inactive); in [13], 99.1% (inactive). Besides, the Her2 level in [2] was 102% (inactive). Also, the differential viability (reversal) in [6] (H69AR cells + 2 uM doxorubicin) is -3.8% (inactive). Further, the inhibition is -3.38% (inactive) in assay [7], 1.31% (inactive) in [8] and -0.04% (inactive) in assay [14]. In addition, the growth inhibition in [9] was -15.1% (inactive); in [10], -11.2% (inactive). For the same compound, the viability increase in assay [11] was -1.32% (inactive). The RAM network inhibition in [15] was 0.87% (inactive).
With `COc1cc(NC(=O)C2C3C=CC(C3)C2C(=O)O)c(OC)cc1Cl` (stereo not drawn), the viability in assay [1] was 86%; in assay [3] it was 86% (inactive); in assay [4], 98.4% (inactive); in [5], 98.3% (inactive); in assay [6] (setting [16]), 93.9%; in [6] (setting [17]) it was 98.3%. In addition, the results for the viability in [12] and in assay [13] were 101% (inactive) and 91.8% (inactive), respectively. Besides, in assay [2], the Her2 level is 95% (inactive). Moreover, the differential viability (reversal) in assay [6] (H69AR cells + 2 uM doxorubicin) is 4.4% (inactive). Further, the inhibition was -2.16% (inactive) in assay [7], -3.61% (inactive) in assay [8] and 2.7% (inactive) in assay [14]. For the same compound, the growth inhibition in [9] was -4.4% (inactive); in assay [10], -20.4% (inactive). In addition, the viability increase in [11] is -1.99% (inactive). Also, the RAM network inhibition in assay [15] was 1.54% (inactive).
With `CCc1cc(=O)n2[nH]c(C)c(-c3ccccc3OC)c2n1`, the viability in [1] was 80.5%; in [3], 80.5% (inactive); in assay [4], 91.3% (inactive); in [5], 100% (inactive); in assay [6] (setting [16]), 95%; in [6] (setting [17]), 100%. Besides, the viability in [12] was 98.6% (inactive); in assay [13] it was 105% (inactive). Moreover, the Her2 level in assay [2] was 106% (inactive). Further, the differential viability (reversal) in [6] (H69AR cells + 2 uM doxorubicin) is 5.22% (inactive). In addition, the values for the inhibition in assay [7], in assay [8] and in assay [14] were 0.13% (inactive), -6.83% (inactive) and 2.31% (inactive), respectively. Also, the values for the growth inhibition in assay [9] and in assay [10] were -1.09% (inactive) and 0.365% (inactive), respectively. In addition, the viability increase in assay [11] was -3.04% (inactive). For the same compound, the RAM network inhibition in assay [15] is 1.78% (inactive).
With `COc1ccccc1N(CC(=O)NCc1ccccn1)S(C)(=O)=O`, the viability in assay [1] is 126%; in assay [3], 126% (inactive); in assay [4], 89.2% (inactive); in [5], 95.7% (inactive); in assay [6] (setting [16]), 91.6%; in assay [6] (setting [17]) it was 95.7%. The figures for the viability in assay [12] and in [13] were 97.3% (inactive) and 91.5% (inactive), respectively. In addition, the Her2 level in assay [2] was 105% (inactive). In addition, the differential viability (reversal) in [6] (H69AR cells + 2 uM doxorubicin) is 4.02% (inactive). Besides, the inhibition is -1.3% (inactive) in assay [7], -1.17% (inactive) in assay [8] and 0.815% (inactive) in assay [14]. Further, the figures for the growth inhibition in [9] and in assay [10] were -1.19% (inactive) and -24.7% (inactive), respectively. Besides, in assay [11], the viability increase was -3.02% (inactive). For the same compound, the RAM network inhibition in assay [15] was 4.8% (inactive).
Take `CCSc1nc2c(c(=O)[nH]1)C(c1cccnc1)C(C(=O)OC(C)C)=C(C)N2` (stereo not drawn): the viability was 95.5% in [1]; 95.5% (inactive) in assay [3]; 90.9% (inactive) in [4]; 97.4% (inactive) in assay [5]; 81.8% in [6] (setting [16]); 97.4% in [6] (setting [17]). Besides, the viability is 92.3% (inactive) in assay [12] and 92.5% (inactive) in assay [13]. For the same compound, the Her2 level in assay [2] was 83.5% (inactive). For the same compound, the differential viability (reversal) in assay [6] (H69AR cells + 2 uM doxorubicin) is 15.6% (inactive). Moreover, the inhibition is -4.19% (inactive) in [7], -0.33% (inactive) in [8] and 0.98% (inactive) in [14]. Also, the growth inhibition is -18.5% (inactive) in assay [9] and -8.67% (inactive) in [10]. Besides, the viability increase in assay [11] was -3.07% (inactive). In assay [15], the RAM network inhibition is 0.72% (inactive).
As to `COc1cccc(C2C(C(=O)c3ccc(C)o3)=C(O)C(=O)N2CCCN(C)C)c1` (stereo not drawn), the viability was 99.5% in assay [1]; 99.5% (inactive) in assay [3]; 100% (inactive) in [4]; 108% (inactive) in assay [5]; 95% in assay [6] (setting [16]); 108% in [6] (setting [17]). Besides, the viability in assay [12] is 102% (inactive); in assay [13] it was 96.1% (inactive). For the same compound, in assay [2], the Her2 level is 90.5% (inactive). For the same compound, the differential viability (reversal) in assay [6] (H69AR cells + 2 uM doxorubicin) was 12.6% (inactive). The inhibition in assay [7] was -4.73% (inactive); in [8], 7.14% (inactive); in assay [14], -0.125% (inactive). Moreover, the growth inhibition in assay [9] was -10.7% (inactive); in [10] it was -11.7% (inactive). In [11], the viability increase is -1.16% (inactive). For the same compound, in assay [15], the RAM network inhibition is 1.67% (inactive).
